Screens from PubChem BioAssay.
Shiga inhibitor = Shiga toxin inhibition | Vero cells, Shiga toxin protein synthesis inhibition reporter | inhibition, % at 38.7 µM | 290,000 tested, 9.2% active | AID 2315; in the data active = inhibition mostly above about 28%, no sharp cut-off; inactive = mostly below about 43%; also: 0% is about no effect
Pf growth 96h = P. falciparum growth inhibition at 96 hours; AID 504834; 320,000 tested, 6.9% active; Potency, µM (series often up to 28.7 µM), for the others: at the top dose activity change, negative = inhibition, usual class: inhibitors; P. falciparum luciferase reporter growth, 96 h; also: potency is read from the fitted curve at half-maximal effect; % is scaled to controls: 0 for no effect and ±100 for the full control effect
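Compounds incubated with erythrocytes infected by luciferase-expressing P. falciparum (2% hematocrit, 0.05% parasitemia final) for 96 hours, 37 C in 5% CO2. Growth inhibition scored as decreased luciferase luminescence.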
Pf growth 48h = inhibits P. falciparum growth in the first generation, 48 h | P. falciparum luciferase growth in erythrocytes, 48 h | Potency, µM (titrated, usually from 28.7 µM), for the others: at the top dose activity change, negative = inhibition, usual class: inhibitors | 310,000 tested, 5.9% active; also: potency is read from the fitted curve at half-maximal effect; % is scaled to controls: 0 for no effect and ±100 for the full control effect
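Erythrocytes infected with P. falciparum carrying an integrated firefly luciferase reporter (2% hematocrit, 0.1% parasitemia final) were exposed to compounds in RPMI 1640 with 0.5% Albumax at 37 C, 5% CO2. Growth inhibition was scored as reduced luminescence.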
LmPK inhibitor = blocks Leishmania mexicana pyruvate kinase activity. purified LmPK, Kinase-Glo ATP luminescence, 1 h. Potency, µM (titrated, usually from 57.5 µM), for the others: at the top dose activity change, negative = inhibition, most hits filed as inhibitors. 290,000 tested, 0.37% active. AID 1721; also: potency is read from the fitted curve at half-maximal effect; % is scaled to controls: 0 for no effect and ±100 for the full control effect
Target sequence (Q27686 whole entry, looked up): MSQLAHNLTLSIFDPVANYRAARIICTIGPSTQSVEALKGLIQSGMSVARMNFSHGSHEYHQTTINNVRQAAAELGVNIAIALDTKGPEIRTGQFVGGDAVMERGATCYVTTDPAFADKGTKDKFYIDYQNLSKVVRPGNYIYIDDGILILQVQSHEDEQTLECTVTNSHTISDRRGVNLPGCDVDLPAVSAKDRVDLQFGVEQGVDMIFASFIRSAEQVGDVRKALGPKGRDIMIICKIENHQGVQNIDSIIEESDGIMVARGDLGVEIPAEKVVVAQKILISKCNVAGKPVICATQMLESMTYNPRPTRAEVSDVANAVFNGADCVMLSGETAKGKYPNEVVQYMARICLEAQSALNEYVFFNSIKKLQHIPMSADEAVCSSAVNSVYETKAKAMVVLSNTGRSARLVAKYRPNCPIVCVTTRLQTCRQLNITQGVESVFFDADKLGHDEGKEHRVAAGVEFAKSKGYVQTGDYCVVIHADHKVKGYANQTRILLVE
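Screened at intermediate enzyme activity to detect both inhibitors and activators: LmPK at 0.1 nM, with a 0.5 nM enzyme column as activation reference. PEP 0.5 mM, ADP 0.1 mM; ATP detected by luminescence after 1 h.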
CHX counter = counter-screen hit for Shiga toxin inhibitors, cycloheximide; AID 2314; cell reporter, cycloheximide protein synthesis inhibition counterscreen; max response, %; 300,000 tested, 12% active; in the data active = max response mostly above about 13%, no sharp cut-off; inactive = mostly below about 14%; also: read at 38.3 µM for the half of the compounds with a filed dose; 0% is about no effect
* = called active by the depositor; ? = inconclusive; · = no result shown; [ ] = another dose, or the depositor's remark. This is a sample that favours compounds with a hit; in the whole collection about 22% have one here. Unless noted, calls follow the shape of the dose curve; as a rule, active = well fitted inhibition curve with a large enough effect; inconclusive = small, poorly fitted or top-dose-only effect, or another doubt; inactive = no such curve, though single readings can be large or run the other way.

SMILES | Shiga inhibitor | Pf growth 96h | Pf growth 48h | LmPK inhibitor | CHX counter
CCN(CC(=O)Nc1c(F)cccc1F)C(=O)c1cccc(S(=O)(=O)NCc2ccccc2)c1 | · | -9% | -5% | · | ·
CCOC(=O)c1c(/N=C/c2ccc(C)cc2O)sc2c1CCC2 | 3 | 37% | 6% | -6% | 0
Cc1nc(SCc2ccc(Cl)cc2)ncc1C(=O)O | 60* | ? | 12% | 0% | 14
CCC(=O)NC(=S)Nc1ccc(NC(=O)c2ccco2)cc1 | 59* | ? | ? | -1% | 29*
CC(CCc1ccccc1)NC(=O)C(=O)c1c[nH]c2ccccc12 (configuration not stated) | 5 | ? | 2% | 1% | -6
Cc1cc(-c2nnc3n2N=C(c2ccccc2)CS3)n[nH]1 | -2 | ? | -3% | -5% | 2
O=C(NCC(=O)N(CCc1ccccc1)C(C(=O)NC1CCCCC1)c1ccncc1)c1ccco1 (configuration not stated) | -15 | 11% | ? | 1% | -1
N=C(N)n1cccn1 | · | -6% | -10% | · | ·
Cc1ccc(NC(=O)Cn2c([N+](=O)[O-])cnc2C)cc1Cl | 14 | 49% | 13% | 0% | -1
CCOC(=O)c1ccc(N(CC(=O)NC2CCCC2)C(=O)CNC(=O)c2ccco2)cc1 | -11 | 7% | 9.3µM* | -2% | -2
Cc1[nH]n(-c2ccccc2)c(=O)c1/C=N/NC(=O)c1cccc(F)c1 | 66* | -5% | 10µM* | 2% | 43*
COC(=O)C1=C(c2cccc(OCc3ccccc3)c2)C[C@@H]2CC[C@H]1N2C(=O)NCc1cccc(C(F)(F)F)c1 | · | ? | 13µM* | · | ·
c1ccc2c(N3CCCC3)nc(-c3ccncc3)nc2c1 | -13 | ? | ? | -2% | -1
OCC1(CCOc2ccccc2)CCN(Cc2ccccc2C(F)(F)F)CC1 | -4 | 8.3µM* | 22% | -1% | -1
COC(=O)c1ccc(C(=O)Nc2ccc3nc(-c4ccncc4)[nH]c3c2)cc1 | -2 | -7% | -10%[0.00184 µM] | 0% | 2
Cc1ccc(N2CCN(C(=O)C3CCCN(c4ncnc5c4nc4n5CCCCC4)C3)CC2)c(C)c1 (configuration not stated) | -1 | 15µM* | ? | 6% | 1
COc1ccc(Cl)cc1NC(=O)CSc1nncn1-c1cccnc1 | -4 | -1% | -3% | -5% | 2
COc1cc(C(=O)N[C@@H](Cc2c[nH]c3ccccc23)C(=O)O)cc(OC)c1OC | 67* | -3% | 4% | 4% | 35*
C(=N\Nc1nc2ccccc2s1)/c1ccccn1 | -25 | -100% | -81% | ? | -5
Cc1c(S(=O)(=O)N2CCN(C(c3ccccc3)c3ccccc3)CC2)c(=O)n(C)c(=O)n1C | 12 | 2.3µM* | 1.7µM* | -1% | -3
COc1ccc(OC)c(CC(=O)O)c1 | 34 | -20% | ? | 1% | -1
Clc1ccccc1Nc1nnc(-c2ccncc2)s1 | 28* | 22% | 76% | 4.5µM* | 41*
COc1cc(/C=N\NC(=O)c2cccnc2)ccc1OC(=O)c1ccccc1Cl | -8 | 6% | ? | -1% | -1
Cc1sc2nc(CN3CCOCC3)nc(N3CCN(S(=O)(=O)c4ccccc4)CC3)c2c1C | · | ? | 9.3µM* | · | ·
COc1ccc(Oc2c(Cl)cnn(-c3ccc(F)cc3)c2=O)cc1 | -11 | 0% | -4% | 1% | 7
SMILES | Shiga inhibitor | Pf growth 96h | Pf growth 48h | LmPK inhibitor | CHX counter
O=C(N/N=C/c1cccc2ccccc12)c1cccc(F)c1 | 79* | 0% | ? | -5% | 63*
CSCC[C@H](NC(=O)[C@H](CC(C)C)NC(=O)CNC(=O)[C@@H]1CCCN1C(=O)[C@H](Cc1ccccc1)NC(=O)[C@H](Cc1ccccc1)NC(=O)[C@H](CC(=O)O)NC(=O)[C@H](Cc1cnc[nH]1)NC(=O)[C@H](CCSC)NC(=O)[C@@H](N)CC(=O)O)C(N)=O | -6 | · | · | · | -4
CCOC(=O)Cn1nc(-c2ccc(Cl)cc2)cc1N | 92* | ? | 48% | 4% | 38*
CCOc1ccc(C(C)=O)cc1CN1C(=O)NC2(CCCCCC2)C1=O | -3 | 4.7µM* | 2.3µM* | 5% | -4
CC(=O)O[C@@]12CO[C@@H]1C[C@H](O)[C@@]1(C)C(=O)[C@H](O)C3=C(C)[C@@H](OC(=O)[C@H](O)[C@@H](NC(=O)c4ccccc4)c4ccccc4)C[C@@](O)([C@@H](OC(=O)c4ccccc4)C12)C3(C)C (some centres not stated) | -7 | 0.074µM* | 0.074µM* | -6% | -1
CCCc1cc(-c2nc(-c3ccc(Br)cc3)cs2)ccn1 | 4 | -10% | -14% | 0% | 22*
Cc1cccnc1Nc1nc(-c2ccccn2)cs1 | 126* | · | ? | -5% | 47*
O=C(CN(C(=O)CNC(=O)c1ccco1)c1ccc2c(c1)OCO2)NC1CCCCC1 | 5 | 0% | -28% | 0% | 12
